This is one part of a sample in which hits are shown more often than they occur.
Cruzain inh noDet: inhibitors of Trypanosoma cruzi cruzain without detergent. P25779. purified cruzain, Z-FR-AMC fluorescence, no detergent. Potency, µM, for the others: max response, negative = inhibition, actives largely listed as inhibitors. 200,000 tested, 2.3% active;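 further: plate controls were enzyme without inhibitor for no effect and buffer without enzyme for full effect; nearly all actives have a fitted effect of over 40% in size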
Target sequence (P25779 123-467 limits assumed): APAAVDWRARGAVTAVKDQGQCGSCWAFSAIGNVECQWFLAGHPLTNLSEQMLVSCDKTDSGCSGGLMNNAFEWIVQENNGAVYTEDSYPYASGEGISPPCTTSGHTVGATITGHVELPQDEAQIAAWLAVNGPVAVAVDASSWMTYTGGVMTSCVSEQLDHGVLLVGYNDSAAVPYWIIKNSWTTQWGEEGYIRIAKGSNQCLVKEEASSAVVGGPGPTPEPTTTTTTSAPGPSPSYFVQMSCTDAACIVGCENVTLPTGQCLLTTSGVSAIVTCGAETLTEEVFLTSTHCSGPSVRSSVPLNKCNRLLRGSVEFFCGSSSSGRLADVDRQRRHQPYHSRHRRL
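Detergent-free condition (0.00005% Triton X-100) in acetate buffer pH 5.5 with DTT. 1.5 nM enzyme and compound were pre-mixed 15 min, then 2 uM Z-FR-AMC substrate added; reaction progress from fluorescence change between first and third reads (60 s).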
Cruzain Triton: cruzain (T. cruzi) inhibition with detergent. AID 1478. 200,000 tested, 0.43% active. P25779. purified cruzain, Z-FR-AMC fluorescence, 0.01% Triton. Potency, µM, without a hit: max response, negative = inhibition, actives largely listed as inhibitors;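 further: plate controls were neutral wells for no effect and buffer without enzyme for full effect; nearly all actives have a fitted effect of over 40% in size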
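Purified cruzain (1.5 nM final) was preincubated with compounds for 15 min at room temperature in 100 mM sodium acetate pH 5.5, 5 mM DTT, 0.01% Triton X-100. Reaction started with 2 uM Z-FR-AMC; AMC fluorescence change over 60 s gave activity.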
NS1 inh: inhibitors of influenza NS1 protein function. Potency, µM (doses to about 46.1 µM), for inactives: at the highest dose activity, positive = more growth. 270,000 tested, 0.4% active. AID 2326; calls by dose curve; further: actives are rising curves; nearly all actives have a fitted effect of over 50% in size
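OD600 was taken as the measure of yeast growth restored by compound in an NS1-expressing S. cerevisiae strain. Cells had been washed out of glucose medium and diluted 1:100 into galactose -URA medium, pH 6.0.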
An asterisk follows results filed as active; ? = inconclusive; . = no result shown. Unless noted, the call rests on the fitted dose curve; in most records, active means well fitted curve in the direction sought with a large enough effect; inconclusive means small, poorly fitted or top-dose-only effect, or another doubt; inactive means no such curve, though single readings can be large; an effect the other way counts as inactive or inconclusive. Potency means the concentration at half of the fitted maximal effect.

SMILES	Cruzain inh noDet	Cruzain Triton	NS1 inh
COc1ccc(C(C(=O)NC2CCCCC2)N(C(=O)c2ccccn2)c2cccnc2)c(OC)c1 (stereo not given)	.	.	-4%
CS(=O)(=O)N1CCc2cc(C(=O)NCCc3ccccc3)ccc21	-1%	2%	.
CCCCOc1ccc(-c2nnn(CC(=O)c3c[nH]c4ccccc34)n2)cc1	7.9µM*	6%	6%
CC(C)c1ccc(NC(=O)c2ccc(F)c(S(=O)(=O)N3CCCC3)c2)cc1	4%	1%	.
Cc1csc(NC(=O)c2ccc(S(=O)(=O)N3CCCC3)cc2)n1	.	.	-2%
COc1cc(C=NCC2OCCc3ccccc32)cc(OC)c1 (stereo not given)	-4%	-2%	-35%
NC(=O)C1CCN(C(=O)CSc2ncccn2)CC1	.	.	4%
Cc1cc(C)nc(SCC(=O)Nc2ccc(S(=O)(=O)Nc3nccs3)cc2)n1	10%	3%	3%
COc1cc2c(cc1NC(=O)CN1CCN(S(=O)(=O)c3ccc(C)cc3)CC1)oc1ccccc12	7.9µM*	0%	14%
N=C1SC(c2ccccc2)C(=O)N1c1ncc(Cc2ccccc2)s1 (stereo not given)	7.9µM*	2%	15%
CCOc1ccccc1Nc1sc(C(=O)c2ccccc2)c(N)c1C(=O)Nc1ccccc1	?	-2%	.
O=C(c1ccco1)N1CCCC(Nc2ccc3c(c2)OCCO3)C1 (stereo not given)	.	.	-3%
O=C(NC1CCCCC1)C(c1ccccc1)N(C(=O)Cc1ccsc1)c1ccccc1 (stereo not given)	16µM*	4%	-1%
CC(C)c1ccc2[nH]c(O)c(N=NC(=O)c3cccc(S(=O)(=O)N4CCCCC4)c3)c2c1	25µM*	-7%	18%
Cc1noc(/C=C/c2cccs2)c1S(=O)(=O)N1CCC(C(=O)NCc2ccccc2Cl)CC1	13µM*	-5%	.
CSc1cc2c(cc1C(F)(F)F)N(C(=O)Nc1cccnc1)CC2	7.9µM*	1%	.
Nc1c(S(=O)(=O)O)cc(S(=O)(=O)O)c2ccc(N=Nc3ccccc3)c(O)c12	-7%	0%	-6%
Cc1ccc(NC(=O)C2CCC(CNS(=O)(=O)c3ccc4c(c3)C(C)(C)C(=O)N4C)CC2)cc1 (stereo not given)	-12%	0%	.
N#Cc1nc(-c2cccc3ccccc23)oc1N1CCCCC1	?	-3%	3%
Fc1cccc(NCc2ccoc2)c1	-8%	0%	10%
N#Cc1ccccc1OCC(=O)N1CCc2ccccc2C1	.	.	-10%
Cc1ccc(C(=O)O)cc1	-10%	5%	.
CC(C)c1ccc(C2C(C#N)=C(N)N3C(=C2C#N)Sc2ccccc23)cc1 (stereo not given)	7.9µM*	-14%	43%
COc1ccc(/C=N/NC(=O)c2cccc([N+](=O)[O-])c2)c2ccccc12	.	.	0%
Cn1nc(-c2ccccc2)c(COC(=O)c2cccc(Cl)c2)c1S(=O)(=O)c1ccccc1	25µM*	2%	1%
SMILES	Cruzain inh noDet	Cruzain Triton	NS1 inh
C=C1C(=O)O[C@@H]2C[C@@H](C)[C@@H]3C=CC(=O)[C@@]3(C)[C@@H](OC(C)=O)[C@H]12	.	.	-4%
COc1ccc(S(=O)(=O)c2c(C(=O)c3ccc(C)c(C)c3)cnc3ccc(F)cc23)cc1	13µM*	-3%	.
COc1ccc(OC)c(C2c3c(-c4ccc(Br)cc4)n[nH]c3C(=O)N2c2ccc(Cl)cc2)c1 (stereo not given)	16µM*	-2%	.
FC(F)(F)c1ccc(CN2C[C@@H]3C(c4ccc(Cl)nc4)C4(c5cccnc5)CC3(C4)[C@H]2c2ccccc2)cc1 (stereo not given in full)	-1%	-2%	-2%
COc1cccc(CCC(=O)O)c1OC	5%	2%	-4%
O=C(O)c1ccccc1/C=N/Nc1ccc(S(=O)(=O)N2CCCC2)cc1[N+](=O)[O-]	.	.	2%
N#C/C(=C/c1ccc(-c2ccccc2)o1)c1nc(-c2cccs2)cs1	7.9µM*	-10%	19%
CCOCCC(=O)Nc1nnc(CCc2ccccc2)s1	.	.	-11%
COc1nc(NCCO)nc(Nc2cc(Cl)ccc2OC)n1	.	.	-2%
CCc1cc[n+](/C(C(=S)Nc2cccc(C)c2)=C(/[O-])c2ccc(C)c([N+](=O)[O-])c2)cc1	-21%	-9%	3%
CC(=O)NCC(=O)OCC(=O)c1ccccc1	-4%	7%	2%
CCOC(=O)c1ccc(N2C(=O)c3n[nH]c(-c4cccs4)c3C2c2ccc(Cl)cc2Cl)cc1 (stereo not given)	20µM*	-1%	.
O=C(CSCc1ccc(Br)cc1)N=Nc1c(O)[nH]c2ccccc12	5%	-3%	-11%
Cc1nn(Cc2ccccc2Cl)c2sc(C(=O)NC(C)(C)C)cc12	16%	-6%	2%
O=C(c1cc(-c2cccnc2)nc2ccccc12)N1CCCc2ccccc21	-9%	-10%	-20%
O=C1OCCN1C(=O)[C@H]1[C@H](c2ccc(F)cc2)C(c2ccc(F)cc2)=NN1c1ccc(Br)cc1	25µM*	-3%	?
Cc1oc(-c2cccc(Cl)c2)nc1CN1CCC(C(=O)NCc2ccc(F)cc2)CC1	0%	-1%	.
COc1ccc(N(Cc2cc3cccc(C)c3[nH]c2=O)C(=O)C2CCCO2)cc1 (stereo not given)	.	.	0%
CC(C)(C)C(=O)NC(=S)NCCc1ccccc1	-10%	4%	-46%
O=C(NCCCN1CCN(c2ccccc2F)CC1)c1cc2c(s1)-c1ccccc1OC2	23%	-22%	.
Cc1ccc(C2=N/C(=C\c3cccnc3)C(=O)O2)cc1	13µM*	14µM*	?
Cc1oc(C)c2c(=O)cc(-c3ccc4c(c3)OCO4)cc(OC(=O)c3cccc(Cl)c3)c12	?	-4%	.
O=C(/C=C/c1ccc(Cl)cc1)NC(=S)Nc1ccc(C(=O)O)cc1	.	.	1%
COc1ccc(CCNC(=O)C2CCCN(S(=O)(=O)c3ccc(F)cc3)C2)cc1 (stereo not given)	.	.	18%
O=C(Nc1nc(-c2ccc3c(c2)OCCO3)cs1)c1ccc(S(=O)(=O)N2CCCCC2)cc1	13µM*	-1%	6%
SMILES	Cruzain inh noDet	Cruzain Triton	NS1 inh
C=CCN(CC=C)S(=O)(=O)c1ccc(NC(=S)NC(=O)/C=C/c2ccc(C)cc2)cc1	25µM*	-1%	6%
CC(=O)c1ccc(NC(=S)N2CCC(Cc3ccccc3)CC2)cc1	.	.	2%
COc1cc2c(cc1NC(=O)C(C)Oc1ccccc1)oc1ccccc12 (stereo not given)	-14%	-9%	.
O=C(N/N=C\c1ccc(-c2ccccc2[N+](=O)[O-])o1)C1COc2cc3ccccc3cc2O1 (stereo not given)	7.9µM*	-2%	10%
Cc1cc(C)c(-c2cc(NC(=O)COC(=O)c3ccc(C#N)cc3)n(-c3ccccc3)n2)cc1C	16µM*	-6%	24%
C[C@]12CC[C@H](O)CC1=CCC1C2CC[C@]2(C)C(=O)CC[C@@H]12 (stereo not given in full)	12%	-5%	-30%
CC(=O)Nc1ccc(C(=O)Nc2cc(C)on2)cc1	.	.	-1%
CCOC(=O)C1=C(N)n2c(s/c(=C\c3cccs3)c2=O)=C(C(=O)OCC)C1c1cccs1 (stereo not given)	2µM*	-4%	-12%
CCOC(=O)c1nn(-c2cccc(OC)c2)c2nc(Nc3ccccc3)cc(=O)n12	?	-6%	-7%
